# Shown are actives, neighbours in structure and some others; about 2.8% of the full set was active somewhere.
# PAFAH2 inh: PAFAH2 enzyme inhibitors, primary screen, biochemical, fluorescence polarization, human; recombinant PAFAH2, FP-rhodamine activity probe; inhibition, % at 3.39 µM; actives 0.99% (n = 340,000); AID 492956, 2010;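 active means inhibition above the mean over all tested compounds plus 3 SD, cut at about 30% in these data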;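 further: inhibitors block probe labeling of enzyme so polarization drops; 0% = enzyme with DMSO and 100% = wells lacking PAFAH2 protein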
# PAFAH1B2 FP inh: PAFAH1B2 enzyme inhibitors, primary screen, biochemical, fluorescence polarization, human; actives 1.2% (n = 340,000); recombinant PAFAH1B2, FP-rhodamine activity probe; inhibition, % at 3.39 µM;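 active means inhibition above the mean of all tested compounds plus 3 SD, cut at about 24% in these data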;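 further: 0% = enzyme with DMSO and 100% = wells lacking PAFAH1B2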
# pPAFAH FP inh: pPAFAH enzyme inhibitors, primary screen, biochemical, fluorescence polarization, human; Platelet-activating factor acetylhydrolase (Homo sapiens), Q13093; recombinant pPAFAH, FP-rhodamine probe fluorescence polarization; inhibition, % at 3.39 µM; actives 1.5% (n = 330,000);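 active means inhibition above the mean inhibition across the screen plus 3 SD, cut at about 25% in these data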;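 further: inhibitors block binding of the rhodamine activity-based probe so polarization drops; 0% = enzyme with DMSO and 100% = wells lacking pPAFAH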
# Target sequence (Q13093 whole entry, looked up): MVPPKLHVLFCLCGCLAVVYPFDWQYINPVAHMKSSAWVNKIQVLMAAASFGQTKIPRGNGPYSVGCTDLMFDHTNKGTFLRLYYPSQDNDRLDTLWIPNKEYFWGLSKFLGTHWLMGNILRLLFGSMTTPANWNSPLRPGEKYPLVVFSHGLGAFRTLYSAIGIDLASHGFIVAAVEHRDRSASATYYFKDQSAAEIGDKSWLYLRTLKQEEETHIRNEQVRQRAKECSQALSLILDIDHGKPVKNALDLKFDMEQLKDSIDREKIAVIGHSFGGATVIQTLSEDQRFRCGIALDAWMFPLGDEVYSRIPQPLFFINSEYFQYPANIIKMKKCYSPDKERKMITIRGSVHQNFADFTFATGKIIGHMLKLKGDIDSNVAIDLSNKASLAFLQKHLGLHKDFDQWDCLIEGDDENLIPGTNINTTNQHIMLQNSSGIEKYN
# Fam108B inh: mouse Fam108B serine hydrolase inhibitors, primary screen, counter-screen for RBBP9 inhibitor project, biochemical, fluorescence polarization; recombinant Fam108B, FP-Rh probe fluorescence polarization; inhibition, % at 9.51 µM; actives 0.33% (n = 300,000);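 active means inhibition above the screen mean inhibition plus 3 SD, computed separately per campaign, cut at about 18% in these data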;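 further: inhibitors lower polarization as less probe binds the enzyme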
# PME-1 inh: PME-1 inhibitors via competitive probe labeling, primary screen, biochemical, fluorescence polarization, FP-Rh probe, HTS; Protein phosphatase methylesterase 1 (Homo sapiens), Q9Y570; recombinant PME-1; inhibition, % at 5.9 µM; actives 0.53% (n = 320,000);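 active means inhibition above the campaign mean of all compounds plus 3 SD, cut at about 26% in these data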;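 further: competitive labeling of PME-1 active site by serine hydrolase directed probe; 0% = PME-1 with DMSO and 100% = wells lacking PME-1 enzyme; inhibitors block probe labeling so polarization falls and inhibition rises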
# PAFAH1B3 inh: PAFAH1B3 enzyme inhibitors, primary screen, biochemical, fluorescence polarization, human; Platelet-activating factor acetylhydrolase IB subunit alpha1 (Homo sapiens), Q15102; recombinant PAFAH1B3, FP-rhodamine probe; inhibition, % at 3.39 µM; actives 0.28% (n = 340,000);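 active means inhibition above the screen-wide average of all tested compounds plus 3 SD, cut at about 25% in these data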;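 further: 0% = enzyme with DMSO only and 100% = wells lacking PAFAH1B3 protein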
# The depositor's hits bear a star; . = no result given.
SMILES,PAFAH2 inh,PAFAH1B2 FP inh,pPAFAH FP inh,Fam108B inh,PME-1 inh,PAFAH1B3 inh
COc1ccc(S(=O)(=O)N(C)C[C@H]2Oc3ccc(NS(=O)(=O)c4ccc(F)cc4)cc3C(=O)N([C@H](C)CO)C[C@@H]2C)cc1,-1,25*,14,.,.,4
CCN1C(=O)[C@H]2[C@@H](c3ccc(-c4cccc(Cl)c4)cc3)N[C@@](C)(C(=O)OC)[C@H]2C1=O,-10,-2,34*,1,1,0
CC(NC(=O)C12CC3CC(C)(CC(C)(C3)C1)C2)c1ccncc1 (stereo not drawn),11,25*,7,2,-2,9
CN1C(=O)C(=O)N(CC(=O)Nc2ccccc2OC(F)F)C1=O,5,6,0,.,-8,1
C[C@H](CO)N1C[C@H](C)[C@@H](CN(C)C(=O)Nc2ccc3c(c2)OCO3)Oc2ccc(NC(=O)CCC(F)(F)F)cc2C1=O,4,-2,-1,.,.,-3
CSc1ccccc1NC(=O)c1ccccn1,-4,4,-4,-5,-6,11
Oc1cc(NCCN2CCOCC2)cc2cccnc12,2,-1,4,.,.,54*
COc1cc2[nH]c(=O)c(C(=O)NCc3ccccc3Cl)c(O)c2cc1OC,5,6,.,.,.,12
Cc1ccc(Sc2ccc(/C=C3/C(=O)NN(c4ccccc4)C3=O)o2)cc1,23,36*,19,6,2,6
Cc1cccnc1NC(=S)NC(=O)c1oc2ccccc2c1C,0,5,2,1,0,7
O=C(C[C@H]1C/C=C\C[C@H](Cc2ccc(F)cc2)C(=O)O[C@@H](c2ccccc2)CNC1=O)N[C@H](CO)Cc1ccccc1,-5,11,2,.,.,-9
CN1CCN(C2=C(Cl)C(=O)C(c3cnc(N4CCCCC4)s3)=C(Cl)C2=O)CC1,10,15,41*,6,12,18
CCOC(=O)CC(=O)NC(CC(=O)OC)c1ccc(C(C)C)cc1 (stereo not drawn),6,29*,0,-8,-9,6
Cc1ccc(Nc2cc(C)c3c(O)cccc3n2)cc1C,17,4,16,4,31*,10
O=C(Nc1nc(-c2ccc(Cl)s2)cs1)c1ccncc1,0,-1,6,3,-4,10
O=C(/C=C/c1ccc(S(=O)(=O)NCc2ccco2)cc1)NCc1ccccc1Cl,-4,7,32*,-4,3,4
CCOC(=O)c1c(C)[nH]c(C)c1S(=O)(=O)NC(C)Cc1ccco1 (stereo not drawn),3,4,2,-4,1,1
Cc1ccccc1OC1CCN(C(=O)c2cc(COc3ccccc3)on2)CC1,6,1,5,-2,-3,2
CCc1ccc([C@@H]2CC=C(C(=O)O)[C@H](c3ccc(C(C)(C)C)cc3)N2S(=O)(=O)c2ccc(C)cc2)cc1,9,87*,18,.,.,5
CCCC[C@@H]1C=C(C(=O)O)[C@H](c2ccc(Cl)cc2)N1S(=O)(=O)c1ccc(C)cc1,9,28*,-1,.,.,5
CCCCC1OC23CCCCC2C(C#N)(C(=N)O3)C1(C#N)C#N (stereo not drawn),36*,30*,5,2,5,26*
COc1ccc(NC(=O)C2CCCN(c3nn4c(=O)cc(C)nc4s3)C2)c(OC)c1 (stereo not drawn),-2,4,-1,-4,-8,10
CC(C(=O)O)N1C(=O)C2C3CC(C2C1=O)C1C(c2ccccc2)c2sc(=O)[nH]c2SC31 (stereo not drawn),3,55*,1,3,-1,1
O=C(OCC(=O)C12CC3CC(CC(C3)C1)C2)c1ccc(O)cc1O,33*,26*,5,0,-5,-3
O=C(O)C(Cc1c[nH]c2ccccc12)NS(=O)(=O)c1ccccc1 (stereo not drawn),2,24*,2,0,0,0
CC1=NC(=O)C(N=Nc2cccc(O)c2)N1c1ccccc1 (stereo not drawn),13,0,12,4,30*,-1

# Screening results as filed in PubChem BioAssay.
